The list is not random: actives were taken first. Their share in the collection is about 3.3%.
Gli-Sufu block: antagonists of Gli-Sufu signaling; inhibition, % at 5 µM; actives 0.74% (n = 340,000); Sufu-KO-LIGHT fibroblasts, Gli luciferase reporter luminescence;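 active means inhibition above about 55%, limit read from the data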;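 further: 0% = DMSO-treated cells and 100% = wells with medium but no cells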
Jurkat NFkB inh: inhibitors of the PMA/ionomycin-induced NF-kB reporter in Jurkat cells | PMA/ionomycin-induced NF-kB luciferase reporter, luminescence | inhibition, % at 4 µM | actives 0.53% (n = 330,000) | AID 435003; in the data active means inhibition above about 50%
SMARCA2 act: activators of SMARCA2 function; actives 1% (n = 370,000); activation, % at 9.1 µM; MG213 cells, MMTV-luciferase reporter, dexamethasone, overnight; AID 652017; in the data active means activation above about 7.8%;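 further: 0% = vehicle wells and 100% = reference activator wells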
esBAF inh: inhibitors of esBAF chromatin remodeling in mouse ES cells. Bmi1-luciferase knock-in reporter, 24 h; 100% = twice the neutral-well signal. reporter increase, % at 12.5 µM. actives 2% (n = 350,000); in the data active means activation above about 40%;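 further: 0% = median of the plate's neutral control wells and 100% = double that signal; a rise in the Bmi1 reporter signal indicates esBAF inhibition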
697 NFkB inh: lowers PMA/ionomycin-induced NF-kB signal in 697 B cells | 697 B-cell NF-kB luciferase reporter, 16 h | inhibition, % at 4 µM | actives 0.33% (n = 330,000); in the data active means inhibition above about 35%
An asterisk follows results filed as active; nt = no result given.

SMILES	Gli-Sufu block	Jurkat NFkB inh	SMARCA2 act	esBAF inh	697 NFkB inh
O=C(Nc1ccc(F)cc1)c1ccccc1NC(=O)C1CCCCC1C(=O)O (stereo not given)	6	nt	0	9	nt
Cc1ccc(S(=O)(=O)N/N=C2/CC(c3ccccc3)Oc3ccccc32)cc1[N+](=O)[O-] (stereo not given)	13	-34	-2	41*	-17
COc1cccc(COc2ccc3c(C)cc(=O)oc3c2)c1	-92	-128	4	51*	-159
CC1(C)CC(=Cc2ccccc2[N+](=O)[O-])C(=O)c2ccccc21	nt	nt	7.9*	12	nt
O=C(Nc1ccccc1)N1CCCN(c2nccc(C(F)(F)F)n2)CC1	4	-3	7.8*	-2	11
C(=N\n1cnnc1)/c1ccccc1OCCOc1ccccc1	-6	-42	2	61*	-25
CSc1ccc(C2NC(=O)c3ccccc3N2)cc1 (stereo not given)	-3	-29	4	65*	-77
O=C(OCc1cc(=O)n2ccsc2n1)c1ccccc1O	-5	-9	1	74*	-3
CSCCOC(=O)C1=C(C)NC(=O)NC1c1ccc2c(c1)OCO2 (stereo not given)	33	-7	-1	1	-12
CCOC(=O)c1c(C)oc2c1c(C=NCc1ccccn1)c(O)c1ccccc12	-6	nt	-1	nt	nt
Cc1cc(/C=C2/NC(=O)N(c3ccccc3)C2=O)c(C)n1-c1cccnc1	-77	-61	2	71*	-29
Cc1ccc(-c2cnc3c(c2)C(=O)N([C@H](C)CO)C[C@H](C)[C@@H](CN(C)C(=O)c2cccnc2)O3)cc1	nt	nt	nt	0	nt
Cc1ccc(CN(C)C(=O)c2cc(COc3ccc(F)cc3Cl)on2)o1	-28	-22	1	60*	-14
Cc1cccc(C(=O)NC2CCCCCCC2)c1	-58	-53	3	65*	-64
O=C(O)C/C(=C\c1cc(Br)cs1)c1nc2ccccc2o1	12	-16	6	83*	-2
O=C(Cc1ccccc1)Nc1nc(=O)c2ccccc2s1	-23	-2	2	nt	8
CO[C@H]1CN(C)C(=O)c2cc(NC(=O)C3CC3)ccc2OC[C@@H](C)N(Cc2cccc(F)c2)C[C@@H]1C	nt	nt	nt	0	nt
CCNc1nc(SCC(N)=O)nc2sc3c(c12)CCN(C)C3	3	-1	0	-12	-6
COc1ccc(-c2cc3cc(-c4cc(OC)c(OC)c(OC)c4)ccc3o2)cc1	-17	11	0	9	-15
O=C(/C=C/c1cccc(F)c1)Nc1nccs1	-86	-72	5	86*	-80
Cc1ccc(-c2cn(-c3ccccc3F)c(=S)[nH]2)cc1	-73	-62	0	47*	-142
O=C(C[C@@H]1C=C[C@H](NC(=O)NC2CCCCC2)[C@H](CO)O1)NCc1ccc(Cl)cc1	nt	nt	nt	5	nt
C[C@H](CO)N1C[C@H](C)[C@@H](CN(C)C(=O)Nc2ccccc2)Oc2cc(C#CC3(O)CCCC3)ccc2S1(=O)=O	nt	nt	nt	7	nt
CCNc1nc(N)nc(-c2cc(Cl)ccc2O)n1	-108	-143	nt	17	-228
COC(=O)C[C@@H]1CC[C@H]2[C@@H](COC[C@@H](O)CN2C(=O)Nc2cccc(F)c2)O1	nt	nt	nt	27	nt
SMILES	Gli-Sufu block	Jurkat NFkB inh	SMARCA2 act	esBAF inh	697 NFkB inh
CCOC(=O)CNC(=O)c1sc(NC(=O)c2ccccc2F)nc1C	-85	-9	6	57*	-102
CCCCCc1ccc(S(=O)(=O)Nc2cc(C)ccn2)cc1	7	22	-3	nt	-22
O=C(c1ccc(Cl)s1)N1CCCC1	2	-3	-1	-7	-5
CNc1cncc(-c2ccc(OC)cc2)n1	nt	nt	2	41*	nt
CC(C)(O)C#Cc1ccc(C(=O)NC2CCCCC2)s1	-42	-47	3	nt	-48
CCc1sc(C(=O)Nc2ccc3c(c2)OCCO3)cc1Br	nt	-148	7	51*	-117
CCOc1ccc(/C=N/NC(=O)c2ccccc2O)cc1CN1CC2CC(C1)c1cccc(=O)n1C2 (stereo not given)	-29	3	-1	57*	7
Cc1ccc(N/N=C2\CS(=O)(=O)N(C)c3ccsc32)cc1	-29	-68	1	59*	-64
Cc1nc(-c2ccc(NC(=O)Cc3ccccc3)cc2)cs1	-28	-57	-1	49*	-29
CC1CCCN(C(=O)c2ccc(-c3ccccc3Cl)o2)C1 (stereo not given)	-64	-118	3	77*	-158
Clc1ccc(-c2cc3ccccc3[nH]2)cc1	4	-47	2	81*	-96
CC(C)NC(=O)Nc1ccc2c(c1)CC(=O)N([C@@H](C)CO)C[C@@H](C)[C@@H](CN(C)S(=O)(=O)c1cccs1)O2	nt	nt	nt	-4	nt

Compound activity (PubChem BioAssay)
